Test results from PubChem BioAssay (Tox21).
Values without a mark were called inactive. Calls of active or inactive are those of the source. Calls follow the shape of the dose curve; as a rule, active = well fitted cell-killing curve with a large enough effect in the repeat runs; inconclusive = weak or mixed curves, or effect the other way; inactive = flat fitted curve, though single readings scatter.
% is scaled to controls: 0 for no effect and ±100 for the full control effect.

Assay: qHTS assay to identify small molecule HDAC inhibitors - cell viability counter screen (AID 1259365); also: nearly all actives have a fitted effect of over 50% in size
Conditions: HCT-116 viability, CellTiter-Glo ATP luminescence, 2 h; series mostly up to 92.4 µM; activity change, negative = cytotoxicity: at the top concentration
From the text: U.S. Tox21 Program National Center for Advancing Translational Sciences [NCATS] NIH Chemical Genomics Center [NCGC] U.S. Environmental Protection Agency [EPA] National Institutes of Environmental Health Sciences [NIEHS] National Toxicology Program [NTP] U.S. Food and Drug Administration [FDA] Tox21 Assay Overview: Histone deacetylases (HDACs) are a group of epigenetic enzymes that regulate gene expression by histone deacetylation. HDACs are capable of introducing epigenetic modifications and such aberrations contribute to the onset and progression of several human diseases, thus making HDACs a popular therapeutic target. For identifying endogenous class I/II HDAC inhibitors a homogenous, luminogenic HDAC I/II cell based assay was used to measure the relative activity of class I and II HDACs from cells. Wild type HCT-116 cells were used to screen Tox21 compound libraries for identifying class I/II HDAC inhibitors.
Tox21 Assay Protocol Summary: HCT-116 cells were dispensed at 1,500 per well in 5uL of culture medium into white solid bottom 1536-well plates (Greiner Bio-One, Monroe, NC) using a Multidrop Combi (Thermo Scientific, Waltham, MA) dispenser. The assay plates were incubated at 37 C and 5% CO2 for an overnight, and then 23nL of compounds dissolved in DMSO and positive control were transferred using a Pintool station (Wako, San Diego, CA). The assay plates were incubated at 37C and 5% CO2 for 2hr. After compound treatment, 4uL of CellTiter-Glo reagent (Promega Corporation, Madison, WI) was added to each well of the assay plates using Flying Reagent Dispenser (FRD, Aurora Discovery, San Diego, CA) and incubated the assay plates at room temperature for 30min. The luminescence signal was quantified using a ViewLux plate reader (Perkin Elmer, Shelton, CT).
For Cc1cc(=O)[nH]o1, the “activity change, negative = cytotoxicity” value was 0.0862%.
In the case of COc1ccc(-c2ccccc2)cc1NNC(=O)OC(C)C, the “activity change, negative = cytotoxicity” value is reported as 2.3%.
In the case of COC(C)(C)CCC[C@H](C)C/C=C/C(C)=C/C(=O)OC(C)C, the “activity change, negative = cytotoxicity” value is reported as -2.68%.
In the case of CC(=O)CCC(C)=O, the “activity change, negative = cytotoxicity” value is reported as -1.74%.
In the case of CC1(C)CCC(Cc2ccc(Cl)cc2)C1(O)Cn1cncn1 (stereo not given), the “activity change, negative = cytotoxicity” value is reported as -11.6%.
In the case of CN1C(=O)C(O)N=C(c2ccccc2)c2cc(Cl)ccc21 (stereo not given), the “activity change, negative = cytotoxicity” value is reported as 4.26%.
With CCCN(CCC)c1c([N+](=O)[O-])cc(S(C)(=O)=O)cc1[N+](=O)[O-] the “activity change, negative = cytotoxicity” value was -12.6%.
For COC(=O)C(Cl)C(=O)OC, the “activity change, negative = cytotoxicity” value was 4.32% [at 42.5 µM].
With CCOC(=O)C(Cl)C(C)=O (stereo not given) the “activity change, negative = cytotoxicity” value was -0.126%.
For CCC(COC(=O)c1cc(OC)c(OC)c(OC)c1)(c1ccccc1)N(C)C (stereo not given), the “activity change, negative = cytotoxicity” value was -8.22% [at 42.5 µM].
In the case of O=[N+]([O-])c1ccccc1CCl, the “activity change, negative = cytotoxicity” value is reported as 0.243%.
With O=[N+]([O-])C(Br)(CO)CO the “activity change, negative = cytotoxicity” value was 15.1%.
In the case of CCc1ccc(C(=O)NN(C(=O)c2cc(C)cc(C)c2)C(C)(C)C)cc1, the “activity change, negative = cytotoxicity” value is reported as -2.74%.
For O=C(O)CC(Cl)C(=O)O (stereo not given), the “activity change, negative = cytotoxicity” value was -0.0982%.
For NNC(=O)c1cccnc1, the “activity change, negative = cytotoxicity” value was 2.36%.
In the case of CC(C)(OO)c1ccccc1, the “activity change, negative = cytotoxicity” value is reported as -6.13%.
With COC(=O)c1cncn1C(C)c1ccccc1 (stereo not given) the “activity change, negative = cytotoxicity” value was 3.79% [at 42.5 µM].
In the case of O=C(Nc1ccccc1)Nc1cnns1, the “activity change, negative = cytotoxicity” value is reported as -0.534%.
For CCN(C)N=O, the “activity change, negative = cytotoxicity” value was -1.87%.
In the case of C=CC(=O)NCNC(=O)C=C, the “activity change, negative = cytotoxicity” value is reported as -5.28%.
With COc1nn(C(=O)NS(=O)(=O)c2ccccc2OC(F)(F)F)c(=O)n1C the “activity change, negative = cytotoxicity” value was 0.696%.
In the case of CC[C@H]1C[C@H]2[C@@H]3CCC4=CC(=O)CC[C@@H]4[C@H]3CC[C@]2(C)[C@H]1O, the “activity change, negative = cytotoxicity” value is reported as -1.31% [at 42.5 µM].
In the case of COc1cc(CC(C)N)cc2c1OCO2 (stereo not given), the “activity change, negative = cytotoxicity” value is reported as -8.38%.
In the case of CN1C(=O)NC(=O)C(C)(C2=CCCCC2)C1=O (stereo not given), the “activity change, negative = cytotoxicity” value is reported as -0.232% [at 42.5 µM].
For Brc1ccc(Oc2ccccc2)cc1, the Potency was “inactive”.
For ClC=C(Cl)Cl, the “activity change, negative = cytotoxicity” value was 0.71%.
With CCCCC(O)(Cn1cncn1)c1ccc(Cl)cc1Cl (stereo not given) the “activity change, negative = cytotoxicity” value was -7.78%.
In the case of Cn1cc[n+](C)c1 (tested in a mixture with another compound), the “activity change, negative = cytotoxicity” value is reported as 5.4%.
With N#CCC#N the “activity change, negative = cytotoxicity” value was 10.4%.
For COc1c(C(C)(C)C)cc([N+](=O)[O-])c(C)c1[N+](=O)[O-], the “activity change, negative = cytotoxicity” value was -8.85%.
With Clc1cccc2ccccc12 the “activity change, negative = cytotoxicity” value was 0.184%.
With CC/C(=N\OC/C=C/Cl)C1=C(O)CC(C2CCOCC2)CC1=O (stereo not given) the “activity change, negative = cytotoxicity” value was -0.0234%.
For BrCCCCBr, the “activity change, negative = cytotoxicity” value was 1.66%.
In the case of CCC(Br)(CC)C(=O)NC(N)=O, the “activity change, negative = cytotoxicity” value is reported as 0.793%.
With CCOP(=S)(Oc1ccc([N+](=O)[O-])cc1)c1ccccc1 (stereo not given) the “activity change, negative = cytotoxicity” value was -7.86%.
With CCOc1ccc(C(C)(C)COCc2cccc(Oc3ccccc3)c2)cc1 the “activity change, negative = cytotoxicity” value was -9.69%.
In the case of O=[Se]=O, the “activity change, negative = cytotoxicity” value is reported as -9.72% [at 42.5 µM].
For C[N+](C)(C)CCCl, the “activity change, negative = cytotoxicity” value was 2.53%.
In the case of CCO[C@H]1O[C@@H]2OC3(C)CC[C@H]4[C@H](C)CC[C@@H]([C@H]1C)[C@@]24OO3, the “activity change, negative = cytotoxicity” value is reported as -3.82% [at 42.5 µM].
With C=CCOC(C)=O the “activity change, negative = cytotoxicity” value was -1.4%.
